# Shiga inhibitor: A qHTS for Small Molecule Inhibitors of Shiga Toxin; Vero cells, Shiga toxin protein synthesis inhibition reporter; inhibition, % at 38.7 µM; 290,000 compounds, 9.2% hits; AID 2315, 2010; in the data active = inhibition mostly above about 28%, no sharp cut-off; inactive = mostly below about 43%; note: 0% is about no effect
# Pf growth 96h: Primary qHTS for delayed death inhibitors of the malarial parasite plastid, 96 hour incubation | P. falciparum luciferase reporter growth, 96 h | Potency, µM (top dose mostly 28.7 µM), for the others: at the highest dose activity change, negative = inhibition, most hits filed as inhibitors | 320,000 compounds, 6.9% hits; note: potency is the fitted concentration of half-maximal effect; % is set by controls: 0 for no effect and ±100 for the full control effect
#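 Two-generation exposure (96 h) targets delayed-death phenotype. Reporter parasites carrying integrated firefly luciferase, in red cells at 2% hematocrit and 0.05% parasitemia final, kept at 37 C, 5% CO2; luminescence loss indicates inhibition.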
# Pf growth 48h: Primary qHTS for delayed death inhibitors of the malarial parasite plastid, 48 hour incubation; P. falciparum luciferase growth in erythrocytes, 48 h; Potency, µM (top dose mostly 28.7 µM), for inactives: top-dose activity change, negative = inhibition, hits mostly inhibitors; 310,000 compounds, 5.9% hits; note: potency is the fitted concentration of half-maximal effect; % is set by controls: 0 for no effect and ±100 for the full control effect
#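 In quantitative HTS format, infected erythrocytes bearing luciferase-reporter parasites were treated for a single generation at 37 C. Luminescence after adding detection reagent served as the growth measure.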
# SARS PLpro yeast: qHTS of Yeast-based Assay for SARS-CoV PLP. Potency, µM (doses to about 32.9 µM), for the others: at the highest dose activity, positive = growth rescue, hits mostly activators. 330,000 compounds, 0.19% hits. AID 485353, 2010. S. cerevisiae expressing SARS-CoV PLpro, growth rescue; calls by dose curve; note: potency is the fitted concentration of half-maximal effect; 0% is about no effect; nearly all actives have a fitted effect of over 55% in size
# Cycloheximide cs: Cycloheximide Counterscreen for Small Molecule Inhibitors of Shiga Toxin | max response, % | cell reporter, cycloheximide protein synthesis inhibition counterscreen | 300,000 compounds, 12% hits; in the data active = max response mostly above about 13%, no sharp cut-off; inactive = mostly below about 14%; note: read at 38.3 µM for the half of the compounds with a filed dose; 0% is about no effect
# NS1 inh: qHTS Assay for Inhibitors of Influenza NS1 Protein Function. Potency, µM (series often up to 46.1 µM), for the others: at the highest dose activity, positive = more growth. 270,000 compounds, 0.4% hits. AID 2326, 2010; calls by dose curve; note: potency is the fitted concentration of half-maximal effect; actives are rising curves; nearly all actives have a fitted effect of over 50% in size
#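 Compounds were scored for reversing the slow growth caused by influenza A NS1 in S. cerevisiae, measured by optical density at 600 nm. Assay medium contained 2% galactose at pH 6.0; NS1-free yeast of the same strain were the positive control.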
# An asterisk follows results filed as active; u = inconclusive; x = no result given; [ ] = remark or other dose. A selection: hits, their analogues and other compounds. The true share with any hit is near 21%. Unless noted, calls come from the whole dose curve; as a rule, active = well fitted inhibition curve with a large enough effect; inconclusive = small, poorly fitted or top-dose-only effect, or another doubt; inactive = no such curve, though single readings can be large or run the other way.
SMILES,Shiga inhibitor,Pf growth 96h,Pf growth 48h,SARS PLpro yeast,Cycloheximide cs,NS1 inh
Cc1nc(SCC2(C)CC2(Cl)Cl)n[nH]1 (stereo not given),18,-6%,17%,-6%,8,x
Cc1ccc2c(COC(=O)CC3Sc4ccccc4NC3=O)cc(=O)oc2c1C (stereo not given),-11,42%,41%,3%,6,16%
Cc1cccc(OCCCn2c(CO)nc3ccccc32)c1,122*,24%,37%,1%,44*,0%
CC(/C=C/C=C/c1ccccc1)=N/NC(=O)CNc1ccc(C)cc1,32,u,4%,2%,35*,1%
CCOC(=O)C1CCN(c2c(NC3CCCCCCC3)c(=O)c2=O)CC1,8,u,-6%,-21%,-1,-2%
O=C(N/N=C/c1cc([N+](=O)[O-])ccc1O)c1ccc(COc2ccc3c(c2)CCC3)o1,-11,9.3µM*,u,2%,12,7%
COCCNC(=O)C1CCN(Cc2cccc(OCc3ccccc3)c2)CC1,x,-23%,-2%,3%,-3,6%
CCc1nnc(NS(=O)(=O)c2ccc(NCc3cc(Cl)cc(Cl)c3O)cc2)s1,-2,u,28%,4%,0,27%
Cc1ccccc1C(=O)Nc1ccc(C(=O)N/N=C/c2ccc(F)cc2)cc1,-7,15%,u,3%,4,x
Cc1cc(Br)cc2c1NC(=O)C2(O)CC(=O)c1ccco1 (stereo not given),14,62%[1.15 µM],61%,-1%,-6,1%
C=CCn1c(C)cc(C(=O)CSc2nc3ccccc3o2)c1C,110*,u,-52%,-22%,62*,-15%
Cc1cc(C)c(C#N)c(SCc2c(F)cccc2[N+](=O)[O-])n1,-10,-11%,u,4%,7,-14%
COc1cccc(CNC(=O)CCCc2c[nH]c3ccccc23)c1,-3,-13%,-21%,4%,-2,1%
O=C(c1cn(Cc2ccccc2)nc1-c1ccc(Cl)cc1)N1CCN(c2ccccn2)CC1,x,9.3µM*,13µM*,-4%,x,x
Cc1nc2ccc(N)cc2c(=O)n1Cc1ccc(Cl)cc1,25,53%,14%,22%,18,-3%
COc1cc(/C=C/C(=O)OCC(=O)Nc2ccc(S(N)(=O)=O)cc2)ccc1O,-7,u,u,0%,28*,-1%
Cc1ccc(-c2nnn(CC(=O)NC3CC4CCC3C4)n2)cc1 (stereo not given),12,-18%,21%,-12%,12*,-16%
CN(C(=O)c1ccc(OC2CCN(CCc3ccccc3)CC2)cc1)C1CCOCC1,-3,9.3µM*,-2%,1%,-2,3%
Cc1ccc(/C=N/NC(=O)c2cccc(NC(=O)c3ccccc3Cl)c2)o1,30,1.2µM*,-7%,7%,14,4%
COCCCN1C(=O)N(c2ccc(F)cc2)C(=O)C1CC(=O)Nc1ccc(OC)cc1 (stereo not given),1,18%,20%,-1%,-1,0%
CC(O)CNc1ccc(-c2nn(C)c(=O)c3ccccc23)cc1[N+](=O)[O-] (stereo not given),-5,-24%,u,1%,1,8%
CN(C)C(=O)CCc1ccc2c3c([nH]c2c1)[C@]1(CCC2CCCC2)[C@@H](C(=O)N2CCOCC2)C[C@H](CC(=O)NCCN2CCOCC2)C(=O)N1CC3,x,x,x,-11%,x,x
CC(=O)Nc1sc2c(c1C(N)=O)CCN(Cc1ccccc1)C2,21,29%,1%,0%,-1,-3%
COc1ccc(C2=NO[C@H]3C[C@](C(=O)NC(C)C)(S(=O)(=O)c4ccccc4)C[C@@H]23)cc1,4,8%,32%,4%,-1,4%
CC(C)[C@]1(O)[C@@H](OC(=O)c2ccc[nH]2)[C@]2(O)[C@@]3(C)C[C@@]4(O)O[C@@]5([C@H](O)[C@@H](C)CC[C@]35O)[C@]2(O)[C@]41C,x,x,x,x,x,-6%
SMILES,Shiga inhibitor,Pf growth 96h,Pf growth 48h,SARS PLpro yeast,Cycloheximide cs,NS1 inh
CN(C(=O)c1ccccc1C(=O)OCC(=O)c1ccccc1)c1ccccc1,x,12µM*,u,5%,x,x
C=CCOc1c(CNc2ccc(C(=O)O)cc2)cccc1OCC,36*,42%,47%,-3%,31*,-3%
N#C/C(=C(/O)c1ccc(-c2cccc([N+](=O)[O-])c2)o1)c1nc2ccccc2s1,53*,u,25%,2%,21,x
C=CCN1C(=O)/C(=C/c2ccc(OC(C)=O)c(OCC)c2[N+](=O)[O-])SC1=S,103*,23%,9.3µM*,-4%,27*,-11%
CCOC(=O)c1c(NC(=O)CSc2ncccn2)sc2c1CCN(Cc1ccccc1)C2,3,7.4µM*,u,10%,-2,-5%
C[C@@H]1C[C@H]2[C@@H]3CCC4=CC(=O)C=C[C@]4(C)[C@@]3(F)[C@@H](O)C[C@]2(C)[C@@]1(O)C(=O)COP(=O)(O)O,31,39%,34%,19%,5,22%
COC(=O)c1sc(NC(=O)COc2ccccc2)nc1C,28,u,x,-2%,23*,-20%
COc1ccc(OC)c(NC(=O)COC(=O)COc2ccc(Nc3ccccc3)cc2)c1,x,x,x,-16%,x,x
COc1cccc(/C=N/N2C(=O)CSC2=S)c1O,45*,u,4%,7%,32*,26%
COc1ccc(C(CCN2CCCC(C)C2)c2c(OC)cc(OC)c3c(-c4ccccc4)cc(=O)oc23)cc1 (stereo not given),-8,5.9µM*,12µM*,9%,8,-3%
Cc1ccnc(Nc2nc(-c3ccc(O)c(O)c3)cs2)c1,97*,u,u,-5%,40*,27%
N=C1c2ccccc2CN1c1ccc(N2CCOCC2)c(S(=O)(=O)Nc2ccc(Cl)cc2)c1,-19,9.3µM*,u,2%,-2,5%
Cc1ccc(OC(=O)c2cccc(S(=O)(=O)N3CCN(C)CC3)c2)c(Br)c1,-14,27%,14%,u,-2,-4%
CCNC(=O)C(=O)NCC(c1cccs1)S(=O)(=O)c1ccc(C)cc1 (stereo not given),18,4.1µM*,22%,3%,-6,u
CC1CCCC(C)N1C(=O)C1CC(c2ccc(F)cc2)=NO1 (stereo not given),48*,x,30%,2%,20*,-4%
Nc1nc(-n2cnnc2)nn1-c1ccccc1,9,2%,7%,-3%,-2,-1%
COC(=O)C1=C(N)OC2=C(C(=O)CC(C)(C)C2)C1c1cc2c(cc1Cl)OCO2 (stereo not given),5,-14%,0%,-7%,-1,-6%
COc1cccc(/C(O)=C2/C(=O)C(=O)N(CCN3CCOCC3)C2c2cccs2)c1 (stereo not given),20,x,21%,-1%,23*,1%
COc1ccc(C2NC(=O)CS2)cc1 (stereo not given),14,-12%,-12%,4%,-1,13%
CN(C)c1ccc(C(=O)c2ccc(N(C)C)c(N)c2)cc1N,75,-1%,17%,-2%,28*,9%
COc1cc2cc(CN(Cc3cccnc3)C(=O)Nc3ccccc3F)c(=O)[nH]c2cc1OC,13,22%,7.4µM*,1%,-1,2%
Cc1nonc1OC(C)CNc1ccc([N+](=O)[O-])cc1 (stereo not given),-14,24%,3.7µM*,-14%,8,-10%
CCOC(=O)c1ccc(NC(=O)c2ccc(C)c(S(=O)(=O)N3CCOCC3)c2)cc1,-5,76%,x,4%,-1,-10%
